Mot1-301 SUMO = SUMOylation pathway inhibition by Mot1-301 growth rescue; S. cerevisiae Mot1-301 growth rescue, ATP luminescence, 38.5C; percent above DMSO median, 100 means doubled; growth rescue, % at 18.8 µM; AID 2716; hit rate 1% among 320,000;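 active = every valid replicate shows activation above 250% relative to neutral control wells; inactive = the rest, any valid replicate at or below 250%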;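 also: OY570 slx delta 5 strain wells were the positive control but not used for scaling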
PHOSPHO1 inh = PHOSPHO1 (human) inhibition. Q8TCT1. recombinant PHOSPHO1, absorbance phosphatase assay. inhibition, % at 13.3 µM. hit rate 1.1% among 290,000; in the data active = inhibition above about 60%
PvdQ inh = P. aeruginosa PvdQ acylase inhibition | purified PvdQ acylase, fluorescence plate reader | inhibition, % at 10 µM | hit rate 0.063% among 340,000; in the data active = inhibition above about 30%, passing the limit was not always enough; inconclusive = no clear call, values can overlap the other calls;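 also: 0% = vehicle neutral wells and 100% = reference inhibitor wells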
HDAC3 inh = inhibitors of human histone deacetylase 3. recombinant HDAC3, fluorogenic peptide/trypsin coupled, fluorescence. inhibition, % at 8.3 µM. O15379. hit rate 0.15% among 320,000; in the data active = inhibition above about 26%, passing the limit was not always enough; inconclusive = no clear call, values can overlap the other calls
pCIP destab = p/CIP protein destabilization. Q05BA5. F442A p/CIP-EGFP cells, EGFP fluorescence, 16 h. decrease of EGFP signal, % at 10 µM. hit rate 0.01% among 290,000. AID 1984;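 active = EGFP signal decrease of at least 30% at 10 µM or well 3 SD below plate mean, unless failing retest; inactive = the rest, including hits failing retest or dose response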
GASC-1 inh = inhibitors of human GASC-1 (JMJD2C) demethylase | hit rate 0.069% among 330,000 | GST-JMJD2C(1-420) H3K9me3 demethylation, DELFIA europium | inhibition, % at 2.35 µM | Q9H3R0;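 active = more than half of a compound's replicate wells show inhibition beyond 50%, single wells judged on their own value; inconclusive = some, but no more than half, of replicates pass 50% inhibition; inactive = no replicate passes 50% inhibition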;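 also: signal counts dimethyl H3K9 product captured on neutravidin plate; 0% = median of DMSO wells and 100% = 0.3 times that DMSO median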
Target sequence (Q9H3R0 1-420 limits assumed): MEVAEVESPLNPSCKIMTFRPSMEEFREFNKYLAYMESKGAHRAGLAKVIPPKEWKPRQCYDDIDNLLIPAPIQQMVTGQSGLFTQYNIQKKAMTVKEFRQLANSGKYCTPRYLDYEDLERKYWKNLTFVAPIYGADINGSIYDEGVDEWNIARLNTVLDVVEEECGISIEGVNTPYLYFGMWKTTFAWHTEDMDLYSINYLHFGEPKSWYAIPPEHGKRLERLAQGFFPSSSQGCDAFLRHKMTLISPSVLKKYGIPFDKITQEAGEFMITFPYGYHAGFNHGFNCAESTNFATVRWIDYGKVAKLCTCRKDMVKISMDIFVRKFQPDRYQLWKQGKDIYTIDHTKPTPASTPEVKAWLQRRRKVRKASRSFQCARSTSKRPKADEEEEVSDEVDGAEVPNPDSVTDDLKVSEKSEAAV
* hit, by the source's call; i = inactive; ? = inconclusive; / = no result shown; + = active, no number. The list is not random: actives were taken first. Their share in the collection is about 2.2%.

SMILES	Mot1-301 SUMO	PHOSPHO1 inh	PvdQ inh	HDAC3 inh	pCIP destab	GASC-1 inh
N#CC(C#N)=C1NC2(CCCC2)Cc2ccccc21	9	7	-4	7	0	-1
COc1ccc(C(=O)NCCS(=O)(=O)N(C)Cc2ccccc2)cc1	7	/	1	6	/	-15
COc1ccc(NS(=O)(=O)c2cccc(C(=O)NNC(=O)CNC(=O)c3cccc(C)c3)c2)cc1	0	43	-9	-5	-25	0
O=C(N/C(=C\c1ccccc1)C(=O)N1CCOCC1)c1ccccc1Cl	262	63*	-10	/	-6	17
Cc1[nH]nc(N)c1-c1ccc(Cl)cc1	287*	30	-16	-1	1	1
CCSc1nnc([C@@H]2CCCN2C(=O)OC(C)(C)C)o1	299	67*	-19	-2	-6	/
CCCCn1c(N)c(N(Cc2ccccc2OC)C(=O)C(C)Oc2ccc(F)cc2)c(=O)[nH]c1=O (centres undefined)	12	/	-2	-9	/	2
CN(C)c1ccc(/C=N/NC(N)=S)cc1[N+](=O)[O-]	-8	-98	-1	-4	-2	i
CCOC(=O)C1(C)/C(=N/Nc2ccccc2)C(=O)C(=O)N1c1ccccc1 (centres undefined)	/	99*	1	1	8	-30
CC[n+]1c(/C=C/Nc2ccccc2)oc2ccccc21	-7	101*	11	6	-40	6
CCn1c(-c2ccc3[nH]c(C)c(C)c3c2)n[nH]c1=S	-4	94*	-10	-2	-7	1
COc1cc(OC)cc(C(=O)Nc2ccc(S(=O)(=O)Nc3ncccn3)cc2)c1	-8	57	4	7	6	22
COC(=O)c1ccc(CSc2nc3ccccc3c(=O)n2C)o1	4	11	-7	5	0	-1
COc1ccc(N/N=C(/N=Nc2nc(C)cc(=O)[nH]2)c2ccccc2)cc1	-21	51	2	0	-4	12
CN(CCn1ccnc1)Cc1cn(-c2ccccc2)nc1-c1ccc2c(c1)OCO2	2	60*	-8	-2	4	18
COc1ccc(C(=O)CCN2CCN(c3ccccc3F)CC2)cc1	616*	39	-15	/	-7	-5
O=C(CCc1nc2ccccc2c(=O)[nH]1)Nc1cc(Cl)ccc1N1CCCC1	/	/	-8	/	/	/
CC(C)(C)OC(=O)[C@H](Cc1ccccc1)NC(=O)c1nc[nH]c1C(=O)N[C@@H](CCCCN)C(=O)OC(C)(C)C	-6	/	-6	15	/	-8
N=c1n(CC(=O)c2cccc([N+](=O)[O-])c2)c2ccccc2n1Cc1ccccc1	-1	-3	-1	-2	12	61*
Cc1ccc(NC(=O)/C=C/C(=O)O)c([N+](=O)[O-])c1	-13	-1	-10	0	-1	3
O=C(c1ccccn1)N1N=C2/C(=C/c3ccccc3)CCCC2C1c1ccccc1 (centres undefined)	400*	10	-6	3	-2	-11
O=C(c1ccccc1F)N1CCN(C2CCC(c3ccccc3)CC2)CC1 (centres undefined)	282*	-12	-13	4	-22	14
Cn1nc(C(=O)NCC(=O)Nc2ccc(F)c(F)c2F)c2ccccc2c1=O	-9	/	-8	-1	/	3
COc1ccccc1-c1nnc(SCC(=O)NC2CCCCC2)n1N	-2	/	-10	-1	/	1
O=C(CCCn1c(=O)c2ccccc2n(CC(=O)NCc2ccco2)c1=O)NCc1ccco1	-8	-1	2	5	-5	-10
SMILES	Mot1-301 SUMO	PHOSPHO1 inh	PvdQ inh	HDAC3 inh	pCIP destab	GASC-1 inh
C=CCn1c(COc2ccccc2-c2ccccc2)nnc1SCC(=O)NC(=O)NCc1ccco1	21	19	-9	-1	-15	-3
O=C(/C=C/c1cccs1)Nc1ccncc1	-2	9	36*	15	2	1
O=C(NCc1ccccc1)C(c1ccncc1)N(C(=O)c1csnn1)C1CC1 (centres undefined)	36	62*	-9	-5	-6	2
COc1ccc(CC(=O)Nc2cccc(/C(C)=N/NC(=O)C3(C)CC3(Br)Br)c2)cc1 (centres undefined)	1	12	3	-3	-20	-3
CCCc1c(C(=O)N/N=C(\C)CCc2ccccc2)nnn1-c1nonc1N	4	67*	-20	-3	10	-12
COc1ccc2[nH]c3c(=O)n(CCCCC(=O)N4CCC(C(N)=O)CC4)c(=S)[nH]c3c2c1	-11	104*	-7	2	-5	-15
O=C1OCCN1CCNCc1cn(-c2ccc(F)cc2)nc1-c1ccccc1Cl	7	60*	-18	-10	2	-4
CCc1cc2c(SCC#N)ncnc2s1	129	13	-3	3	4	-2
N#CCCCN1C(=O)C(=C(C#N)C#N)c2ccccc21	-14	13	3	3	-8	-1
CCCCCCn1c(SCC(=O)OC)nc2c1c(=O)[nH]c(=O)n2C	-7	83*	-9	-2	2	-15

Compound activity from PubChem.
